Measurements reported in paper PMC7862700, “An all-to-all approach to the identification of sequence-specific readers for epigenetic DNA modifications on cytosine”.

Experiments:
Experiment in all cases: DAPPL (digital affinity profiling via proximity ligation, sequencing); 10 mM Tris-HCl pH 7.5, 50 mM NaCl, 1 mM DTT, 4% glycerol, room temperature, 30 min; GST-TFs on glutathione beads, 16-mer random dsDNA library, 0.1% formaldehyde crosslink after washing; high values mean tight binding
Conditions in all cases: protein: recombinant; tags: N-terminal GST; dsDNA, one strand shown
ELK1 = target: T1, ELK1 (Homo sapiens, UniProt P19419 1-428)
T1 sequence: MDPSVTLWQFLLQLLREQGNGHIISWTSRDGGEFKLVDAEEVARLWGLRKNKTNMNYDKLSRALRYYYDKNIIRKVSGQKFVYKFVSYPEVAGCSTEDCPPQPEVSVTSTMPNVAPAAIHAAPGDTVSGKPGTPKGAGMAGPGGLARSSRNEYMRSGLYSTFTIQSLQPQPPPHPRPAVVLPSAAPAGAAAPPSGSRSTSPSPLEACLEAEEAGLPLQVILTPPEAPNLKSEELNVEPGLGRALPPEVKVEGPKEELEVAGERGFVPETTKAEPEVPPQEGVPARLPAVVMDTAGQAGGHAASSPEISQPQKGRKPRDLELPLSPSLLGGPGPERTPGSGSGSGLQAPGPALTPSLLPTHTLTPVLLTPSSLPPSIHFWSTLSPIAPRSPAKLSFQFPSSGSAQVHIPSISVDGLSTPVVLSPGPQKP
Procedure, shortened: (§1)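 Human transcription factors fused to GST were expressed in yeast, captured on glutathione beads, given DNA barcodes and pooled with a GST-only negative control. Pools were incubated with 200 nmole of a 16-mer random double-stranded DNA library in Tris/NaCl/DTT/glycerol buffer at room temperature for 30 min. They were then washed, crosslinked with 0.1% formaldehyde, proximity-ligated (BsaI/T4 ligase, 1 h, 37 °C), PCR-amplified and sequenced on an Illumina NextSeq500. Binding signal is each 6-mer's read frequency for a factor divided by its frequency for the GST control.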

GABPA = target: T2, GABPA (Homo sapiens, UniProt Q06546 1-454)
T2 sequence: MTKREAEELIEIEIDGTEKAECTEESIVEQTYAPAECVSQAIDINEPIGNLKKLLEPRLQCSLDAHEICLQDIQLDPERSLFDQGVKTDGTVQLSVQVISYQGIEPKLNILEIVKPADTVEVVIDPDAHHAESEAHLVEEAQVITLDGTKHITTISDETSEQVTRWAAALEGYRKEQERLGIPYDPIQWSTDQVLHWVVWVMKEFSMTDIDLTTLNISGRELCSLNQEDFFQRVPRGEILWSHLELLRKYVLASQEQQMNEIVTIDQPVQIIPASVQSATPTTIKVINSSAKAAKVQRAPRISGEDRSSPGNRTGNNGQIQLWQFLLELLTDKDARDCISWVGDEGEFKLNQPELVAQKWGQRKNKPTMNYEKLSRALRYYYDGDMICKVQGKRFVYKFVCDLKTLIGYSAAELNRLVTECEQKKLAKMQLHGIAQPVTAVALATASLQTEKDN
Procedure, shortened: as §1

ERG = target: T3, ERG (Homo sapiens, UniProt P11308 1-479)
T3 sequence: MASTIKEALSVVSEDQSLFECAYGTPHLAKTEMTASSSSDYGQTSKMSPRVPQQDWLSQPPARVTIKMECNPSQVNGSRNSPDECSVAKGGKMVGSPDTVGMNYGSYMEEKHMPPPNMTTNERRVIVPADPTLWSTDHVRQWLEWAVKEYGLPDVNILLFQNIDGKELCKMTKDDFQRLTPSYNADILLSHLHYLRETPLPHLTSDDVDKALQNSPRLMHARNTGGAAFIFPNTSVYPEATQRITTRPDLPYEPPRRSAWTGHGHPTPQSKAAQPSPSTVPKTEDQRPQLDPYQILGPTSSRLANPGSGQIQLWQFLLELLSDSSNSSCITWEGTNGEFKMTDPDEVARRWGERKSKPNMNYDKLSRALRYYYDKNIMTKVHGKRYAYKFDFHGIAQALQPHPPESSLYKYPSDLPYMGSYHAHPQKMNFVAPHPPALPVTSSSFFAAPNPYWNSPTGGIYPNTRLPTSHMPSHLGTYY
Procedure, shortened: as §1

ELF1 = ELF1 (Homo sapiens, UniProt P32519 1-619)
ELF1, sequence (P32519 whole entry): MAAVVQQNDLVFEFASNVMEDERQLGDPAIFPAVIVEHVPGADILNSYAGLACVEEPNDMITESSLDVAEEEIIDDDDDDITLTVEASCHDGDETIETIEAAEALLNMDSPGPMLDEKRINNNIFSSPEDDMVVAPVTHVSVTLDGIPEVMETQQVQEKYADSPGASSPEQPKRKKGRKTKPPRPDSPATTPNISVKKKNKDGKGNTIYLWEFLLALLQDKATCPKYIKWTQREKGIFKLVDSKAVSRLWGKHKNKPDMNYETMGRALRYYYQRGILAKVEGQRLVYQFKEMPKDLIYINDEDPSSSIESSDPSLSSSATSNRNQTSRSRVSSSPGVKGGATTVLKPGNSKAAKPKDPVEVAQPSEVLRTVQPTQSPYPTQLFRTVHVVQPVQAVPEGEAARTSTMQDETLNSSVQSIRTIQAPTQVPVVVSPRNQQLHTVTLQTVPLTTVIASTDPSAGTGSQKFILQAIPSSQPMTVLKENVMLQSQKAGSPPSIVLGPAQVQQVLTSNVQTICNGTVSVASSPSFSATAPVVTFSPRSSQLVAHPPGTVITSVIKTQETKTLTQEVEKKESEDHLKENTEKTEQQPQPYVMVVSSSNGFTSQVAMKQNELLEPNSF
Procedure, shortened: as §1

ELK3 = target: T4, ELK3 (Homo sapiens, UniProt P41970 1-407)
T4 sequence: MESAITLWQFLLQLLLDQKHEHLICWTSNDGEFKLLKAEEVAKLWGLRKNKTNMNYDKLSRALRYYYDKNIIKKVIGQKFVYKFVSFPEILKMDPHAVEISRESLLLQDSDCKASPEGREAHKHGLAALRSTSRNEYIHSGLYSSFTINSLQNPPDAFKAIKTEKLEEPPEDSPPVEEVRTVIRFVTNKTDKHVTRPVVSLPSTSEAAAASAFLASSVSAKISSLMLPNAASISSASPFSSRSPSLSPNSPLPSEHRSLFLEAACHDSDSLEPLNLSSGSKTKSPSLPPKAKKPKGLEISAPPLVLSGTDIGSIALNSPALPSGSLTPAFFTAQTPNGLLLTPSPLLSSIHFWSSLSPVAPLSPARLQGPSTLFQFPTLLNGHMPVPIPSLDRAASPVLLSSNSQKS
Procedure, shortened: as §1

FEV = target: T5, FEV (Homo sapiens, UniProt Q99581 1-238)
T5 sequence: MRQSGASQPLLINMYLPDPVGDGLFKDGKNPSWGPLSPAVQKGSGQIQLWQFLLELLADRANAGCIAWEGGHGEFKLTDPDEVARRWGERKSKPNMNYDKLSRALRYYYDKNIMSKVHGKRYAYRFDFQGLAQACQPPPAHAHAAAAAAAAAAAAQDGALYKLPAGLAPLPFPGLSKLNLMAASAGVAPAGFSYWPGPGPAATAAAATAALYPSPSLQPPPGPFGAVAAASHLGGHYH
Procedure, shortened: as §1

ETV5 = ETV5 (Homo sapiens, UniProt P41161 1-510)
ETV5, sequence (P41161 whole entry): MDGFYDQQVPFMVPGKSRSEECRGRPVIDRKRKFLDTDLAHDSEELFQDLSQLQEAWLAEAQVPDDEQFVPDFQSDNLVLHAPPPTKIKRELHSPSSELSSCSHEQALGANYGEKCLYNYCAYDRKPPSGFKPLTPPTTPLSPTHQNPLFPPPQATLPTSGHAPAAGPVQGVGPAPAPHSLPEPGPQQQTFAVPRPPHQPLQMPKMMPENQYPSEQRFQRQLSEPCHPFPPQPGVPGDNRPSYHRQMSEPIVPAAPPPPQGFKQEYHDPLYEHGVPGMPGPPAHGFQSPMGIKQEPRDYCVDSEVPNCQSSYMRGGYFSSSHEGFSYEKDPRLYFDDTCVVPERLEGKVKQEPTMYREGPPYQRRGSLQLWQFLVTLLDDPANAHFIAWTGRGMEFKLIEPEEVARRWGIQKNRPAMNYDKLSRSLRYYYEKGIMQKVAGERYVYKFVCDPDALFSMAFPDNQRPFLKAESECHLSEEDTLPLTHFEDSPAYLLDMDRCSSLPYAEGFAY
Procedure, shortened: as §1

ELF4 = ELF4 (Homo sapiens, UniProt Q99607 1-663)
ELF4, sequence (Q99607 whole entry): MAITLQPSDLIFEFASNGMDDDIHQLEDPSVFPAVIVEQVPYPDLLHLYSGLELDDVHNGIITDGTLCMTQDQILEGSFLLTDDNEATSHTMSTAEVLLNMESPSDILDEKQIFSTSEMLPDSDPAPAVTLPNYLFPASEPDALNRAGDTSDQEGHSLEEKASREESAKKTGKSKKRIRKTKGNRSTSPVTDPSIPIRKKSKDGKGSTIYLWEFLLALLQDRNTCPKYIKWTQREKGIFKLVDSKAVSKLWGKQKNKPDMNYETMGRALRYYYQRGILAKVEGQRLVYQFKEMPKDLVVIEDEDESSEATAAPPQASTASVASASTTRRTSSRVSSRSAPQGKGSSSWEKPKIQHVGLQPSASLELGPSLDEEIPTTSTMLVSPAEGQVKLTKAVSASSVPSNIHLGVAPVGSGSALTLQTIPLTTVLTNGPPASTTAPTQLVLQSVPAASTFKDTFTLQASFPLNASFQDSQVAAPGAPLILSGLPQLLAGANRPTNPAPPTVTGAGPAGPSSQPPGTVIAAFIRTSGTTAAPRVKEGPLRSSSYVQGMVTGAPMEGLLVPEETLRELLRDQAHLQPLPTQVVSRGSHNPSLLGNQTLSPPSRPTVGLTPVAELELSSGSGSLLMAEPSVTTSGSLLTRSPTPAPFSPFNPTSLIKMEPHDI
Procedure, shortened: as §1

ELK4 = target: T6, ELK4 (Homo sapiens, UniProt P28324-2 1-405)
T6 sequence: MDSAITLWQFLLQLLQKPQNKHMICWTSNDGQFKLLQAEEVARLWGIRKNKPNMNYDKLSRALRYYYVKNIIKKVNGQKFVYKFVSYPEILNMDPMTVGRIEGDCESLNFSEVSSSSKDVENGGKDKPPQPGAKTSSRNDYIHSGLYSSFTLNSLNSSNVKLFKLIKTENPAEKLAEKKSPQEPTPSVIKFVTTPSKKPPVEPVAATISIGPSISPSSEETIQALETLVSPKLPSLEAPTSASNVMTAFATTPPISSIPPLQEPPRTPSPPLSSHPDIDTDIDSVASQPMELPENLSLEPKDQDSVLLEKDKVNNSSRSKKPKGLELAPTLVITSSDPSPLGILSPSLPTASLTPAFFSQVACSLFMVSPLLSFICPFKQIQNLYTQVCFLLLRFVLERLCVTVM
Procedure, shortened: as §1

ERF = target: T7, ERF (Homo sapiens, UniProt P50548 1-548)
T7 sequence: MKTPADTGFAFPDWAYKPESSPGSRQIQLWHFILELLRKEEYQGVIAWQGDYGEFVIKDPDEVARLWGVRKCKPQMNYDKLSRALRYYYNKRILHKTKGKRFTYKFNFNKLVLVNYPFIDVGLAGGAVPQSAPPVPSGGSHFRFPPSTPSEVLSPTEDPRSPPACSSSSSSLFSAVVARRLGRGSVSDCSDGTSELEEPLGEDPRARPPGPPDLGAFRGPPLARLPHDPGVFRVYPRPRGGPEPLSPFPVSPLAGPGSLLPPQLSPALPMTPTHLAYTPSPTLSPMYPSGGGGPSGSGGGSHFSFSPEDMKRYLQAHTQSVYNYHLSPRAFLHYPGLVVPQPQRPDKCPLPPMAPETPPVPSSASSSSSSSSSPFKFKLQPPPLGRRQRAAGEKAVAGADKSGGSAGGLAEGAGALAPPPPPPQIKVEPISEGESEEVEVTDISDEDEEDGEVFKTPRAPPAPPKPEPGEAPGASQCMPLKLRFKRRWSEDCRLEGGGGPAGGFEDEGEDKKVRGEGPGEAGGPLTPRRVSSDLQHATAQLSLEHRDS
Procedure, shortened: as §1

ETS2 = target: T8, ETS2 (Homo sapiens, UniProt P15036 1-469)
T8 sequence: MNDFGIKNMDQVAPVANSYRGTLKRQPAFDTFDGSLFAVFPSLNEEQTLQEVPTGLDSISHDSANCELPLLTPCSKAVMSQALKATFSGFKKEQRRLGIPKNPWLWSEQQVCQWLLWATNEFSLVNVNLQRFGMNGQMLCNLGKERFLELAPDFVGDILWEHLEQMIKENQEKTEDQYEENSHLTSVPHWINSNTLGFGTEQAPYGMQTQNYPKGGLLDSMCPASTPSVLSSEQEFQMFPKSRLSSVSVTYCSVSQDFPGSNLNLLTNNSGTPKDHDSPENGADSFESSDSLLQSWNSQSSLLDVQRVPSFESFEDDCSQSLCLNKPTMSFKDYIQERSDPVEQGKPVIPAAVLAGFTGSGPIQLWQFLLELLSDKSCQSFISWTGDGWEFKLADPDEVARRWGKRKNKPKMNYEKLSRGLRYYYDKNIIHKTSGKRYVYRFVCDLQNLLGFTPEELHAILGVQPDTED
Procedure, shortened: as §1

ETV6 = ETV6 (Homo sapiens, UniProt P41212 1-452)
ETV6, sequence (P41212 whole entry): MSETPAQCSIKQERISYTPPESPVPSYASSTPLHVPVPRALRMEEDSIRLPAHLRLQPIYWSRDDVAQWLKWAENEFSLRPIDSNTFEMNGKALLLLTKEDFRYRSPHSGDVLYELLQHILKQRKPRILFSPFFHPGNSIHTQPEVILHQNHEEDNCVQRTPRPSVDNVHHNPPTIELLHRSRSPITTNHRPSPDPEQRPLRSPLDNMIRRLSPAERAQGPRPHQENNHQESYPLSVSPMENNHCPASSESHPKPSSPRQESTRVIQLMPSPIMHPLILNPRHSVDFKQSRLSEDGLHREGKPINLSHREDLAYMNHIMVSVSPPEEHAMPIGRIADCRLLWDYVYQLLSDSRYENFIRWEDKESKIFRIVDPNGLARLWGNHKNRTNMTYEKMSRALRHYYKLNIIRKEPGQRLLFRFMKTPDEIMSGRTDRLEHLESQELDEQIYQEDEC
Procedure, shortened: as §1

SPIB = SPIB (Homo sapiens, UniProt Q01892 1-262)
SPIB, sequence (Q01892 whole entry): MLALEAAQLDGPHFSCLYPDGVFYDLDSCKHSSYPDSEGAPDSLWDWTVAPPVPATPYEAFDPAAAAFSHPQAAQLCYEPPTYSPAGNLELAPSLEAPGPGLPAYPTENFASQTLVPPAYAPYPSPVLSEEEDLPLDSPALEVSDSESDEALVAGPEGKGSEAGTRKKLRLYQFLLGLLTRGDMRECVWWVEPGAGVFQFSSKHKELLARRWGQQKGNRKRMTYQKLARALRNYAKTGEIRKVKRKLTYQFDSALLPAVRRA
Procedure, shortened: as §1

ELF3 = target: T9, ELF3 (Homo sapiens, UniProt P78545 1-371)
T9 sequence: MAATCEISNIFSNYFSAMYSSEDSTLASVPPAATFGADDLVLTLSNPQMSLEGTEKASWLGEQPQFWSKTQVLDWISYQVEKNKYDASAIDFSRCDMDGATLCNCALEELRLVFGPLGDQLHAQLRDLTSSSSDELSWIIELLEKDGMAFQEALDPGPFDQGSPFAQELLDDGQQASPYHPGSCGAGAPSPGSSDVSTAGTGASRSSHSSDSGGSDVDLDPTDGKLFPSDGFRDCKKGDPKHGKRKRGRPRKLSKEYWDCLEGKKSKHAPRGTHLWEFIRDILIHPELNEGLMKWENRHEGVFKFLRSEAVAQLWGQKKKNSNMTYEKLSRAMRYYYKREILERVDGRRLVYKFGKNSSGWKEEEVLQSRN
Procedure, shortened: as §1

ETV1 = ETV1 (Homo sapiens, UniProt P50549 1-477)
ETV1, sequence (P50549 whole entry): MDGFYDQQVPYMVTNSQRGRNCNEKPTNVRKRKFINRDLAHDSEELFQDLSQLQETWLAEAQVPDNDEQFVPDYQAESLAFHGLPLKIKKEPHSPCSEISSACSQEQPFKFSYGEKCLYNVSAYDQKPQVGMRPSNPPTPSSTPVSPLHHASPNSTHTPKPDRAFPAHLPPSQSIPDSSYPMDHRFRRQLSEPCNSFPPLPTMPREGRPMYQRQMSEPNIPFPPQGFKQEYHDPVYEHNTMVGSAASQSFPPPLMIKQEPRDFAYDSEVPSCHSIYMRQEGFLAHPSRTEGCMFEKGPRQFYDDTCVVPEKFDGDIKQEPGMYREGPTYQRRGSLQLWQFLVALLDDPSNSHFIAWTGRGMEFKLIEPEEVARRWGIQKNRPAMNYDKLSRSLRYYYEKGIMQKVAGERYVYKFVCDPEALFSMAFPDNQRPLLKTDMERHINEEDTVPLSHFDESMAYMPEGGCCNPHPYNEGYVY
Procedure, shortened: as §1

ETV3L = target: T10, ETV3L (Homo sapiens, UniProt Q6ZN32 1-361)
T10 sequence: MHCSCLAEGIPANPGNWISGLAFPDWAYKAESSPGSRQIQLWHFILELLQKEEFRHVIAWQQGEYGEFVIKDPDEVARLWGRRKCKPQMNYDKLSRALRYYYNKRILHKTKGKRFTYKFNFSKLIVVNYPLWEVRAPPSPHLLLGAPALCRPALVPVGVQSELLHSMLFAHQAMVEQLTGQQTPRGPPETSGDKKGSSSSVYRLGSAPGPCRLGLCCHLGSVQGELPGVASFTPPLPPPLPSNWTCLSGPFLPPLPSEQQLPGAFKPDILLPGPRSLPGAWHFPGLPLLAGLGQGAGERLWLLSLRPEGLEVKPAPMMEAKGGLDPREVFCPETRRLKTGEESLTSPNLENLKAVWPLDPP
Procedure, shortened: as §1

ETV7 = target: T11, ETV7 (Homo sapiens, UniProt Q9Y603 1-341)
T11 sequence: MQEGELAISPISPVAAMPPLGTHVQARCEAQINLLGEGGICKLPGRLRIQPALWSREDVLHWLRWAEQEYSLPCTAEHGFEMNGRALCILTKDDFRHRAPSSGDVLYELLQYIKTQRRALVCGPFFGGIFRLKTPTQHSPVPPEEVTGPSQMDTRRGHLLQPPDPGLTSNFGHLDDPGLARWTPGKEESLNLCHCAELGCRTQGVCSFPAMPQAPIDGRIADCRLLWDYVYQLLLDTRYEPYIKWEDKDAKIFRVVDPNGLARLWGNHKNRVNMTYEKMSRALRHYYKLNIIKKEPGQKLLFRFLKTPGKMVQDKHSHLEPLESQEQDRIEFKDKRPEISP
Procedure, shortened: as §1

For CGCCCA, the binding signal (ELK1) was 1.13 fold enrichment (6-mer frequency, TF over GST control), the binding signal (GABPA) was 1.11 fold enrichment (6-mer frequency, TF over GST control) and the binding signal (ERG) was 1.06 fold enrichment (6-mer frequency, TF over GST control). The binding signal (ELF1) was 1.04 fold enrichment (6-mer frequency, TF over GST control), the binding signal (ELK3) was 1.04 fold enrichment (6-mer frequency, TF over GST control) and the binding signal (FEV) was 1.02 fold enrichment (6-mer frequency, TF over GST control). The binding signal (ETV5) was 1.01 fold enrichment (6-mer frequency, TF over GST control), the binding signal (ELF4) was 1.04 fold enrichment (6-mer frequency, TF over GST control) and the binding signal (ELK4) was 1.04 fold enrichment (6-mer frequency, TF over GST control). The binding signal (ERF) was 1.08 fold enrichment (6-mer frequency, TF over GST control), the binding signal (ETS2) was 1.04 fold enrichment (6-mer frequency, TF over GST control) and the binding signal (ETV6) was 1.09 fold enrichment (6-mer frequency, TF over GST control).

For GGGGCT, the binding signal (ELK1) was 1.09 fold enrichment (6-mer frequency, TF over GST control), the binding signal (GABPA) was 1.11 fold enrichment (6-mer frequency, TF over GST control) and the binding signal (ERG) was 1.01 fold enrichment (6-mer frequency, TF over GST control). For the same sequence, the binding signal (ELF1) was 1.04 fold enrichment (6-mer frequency, TF over GST control), the binding signal (SPIB) was 1.03 fold enrichment (6-mer frequency, TF over GST control) and the binding signal (ETV5) was 1.04 fold enrichment (6-mer frequency, TF over GST control). For the same sequence, the binding signal (ELF4) was 1.1 fold enrichment (6-mer frequency, TF over GST control), the binding signal (ELK4) was 1.14 fold enrichment (6-mer frequency, TF over GST control) and the binding signal (ELF3) was 1.01 fold enrichment (6-mer frequency, TF over GST control). For the same sequence, the binding signal (ETV1) was 1.11 fold enrichment (6-mer frequency, TF over GST control), the binding signal (ERF) was 1.06 fold enrichment (6-mer frequency, TF over GST control) and the binding signal (ETV3L) was 1.22 fold enrichment (6-mer frequency, TF over GST control). For the same sequence, the binding signal (ETV7) was 1.06 fold enrichment (6-mer frequency, TF over GST control) and the binding signal (ETV6) was 1.04 fold enrichment (6-mer frequency, TF over GST control).
